# Hits are enriched below; roughly 6.3% of the tested compounds scored in any of these assays.
# RORg inh – inhibitors of mouse ROR gamma transcriptional activity. P51450. Drosophila S2 Gal4-RORgamma UAS-luciferase reporter, 20 h. Potency, µM (series often up to 53.6 µM), without a hit: at the top dose activity change, negative = inhibition, hits mostly inhibitors. actives 5.4% (n = 310,000). AID 2551; further: on the % scale 0 is the no-effect control and ±100 the full control effect; nearly all actives have a fitted effect of over 60% in size
# Target sequence (P51450 whole entry, looked up, the tested form may be a part): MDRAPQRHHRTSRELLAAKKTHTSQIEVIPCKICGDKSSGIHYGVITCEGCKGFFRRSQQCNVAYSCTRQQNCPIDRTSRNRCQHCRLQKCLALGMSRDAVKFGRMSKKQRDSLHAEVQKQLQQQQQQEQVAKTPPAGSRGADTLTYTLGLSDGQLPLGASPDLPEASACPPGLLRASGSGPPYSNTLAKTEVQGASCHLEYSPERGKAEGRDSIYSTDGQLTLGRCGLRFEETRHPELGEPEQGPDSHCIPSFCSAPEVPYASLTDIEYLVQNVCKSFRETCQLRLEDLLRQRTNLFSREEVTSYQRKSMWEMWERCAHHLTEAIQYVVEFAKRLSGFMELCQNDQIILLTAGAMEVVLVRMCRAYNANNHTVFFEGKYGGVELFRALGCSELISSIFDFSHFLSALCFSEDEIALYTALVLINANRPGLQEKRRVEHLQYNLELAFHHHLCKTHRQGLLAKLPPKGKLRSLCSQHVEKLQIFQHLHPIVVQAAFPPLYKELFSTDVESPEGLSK
#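 Drosophila Schneider cells stably carrying a metallothionein-driven Gal4 DBD–ROR gamma fusion and a UAS-Photinus luciferase reporter were exposed to compound for 1 hr, then induced with copper sulfate (700 uM final) for 20 hr at ambient temperature before luminescence reading.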
# ATXN2 expr inh – reduces ATXN2 reporter expression in HEK-293 cells | AID 1745845 | actives 0.72% (n = 360,000) | HEK-293 ATXN2-luciferase reporter, luminescence, 24 h | Potency, µM (doses to about 57 µM), for the others: at the highest dose activity change, negative = inhibition, most hits filed as inhibitors; further: on the % scale 0 is the no-effect control and ±100 the full control effect; nearly all actives have a fitted effect of over 55% in size
#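 ATXN2-luciferase reporter cells (luciferase flanked by upstream and downstream ATXN2 gene portions) were treated 24 h at 37 °C with compounds at up to 57 uM. SteadyGlo luminescence gave expression; GF-AFC fluorescence gave viability.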
# TGFb SMAD3 inh – blocks TGF-b signaling; HepG2 CAGA-GFP TGF-b/SMAD3 reporter, GFP fluorescence, 18 h; TGF-beta stimulated, 500 pg/mL final; Potency, µM (series often up to 46.1 µM), without a hit: at the highest dose activity, negative = inhibition, most hits filed as inhibitors; actives 1.2% (n = 410,000); further: on the % scale 0 is the no-effect control and ±100 the full control effect; nearly all actives have a fitted effect of over 65% in size
#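 HEPG2 CAGA-GFP reporter cells (1000/well, DMEM with 1% FBS) received compounds, then recombinant TGF-beta at 500 pg/mL final for 18 hours at 37 degrees C. Per-cell GFP summed per well was normalised to unstimulated and stimulated DMSO controls before curve fitting.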
# HepG2 viability – kills HepG2 cells in TGF-b inhibitor counter-screen. HepG2 CAGA-GFP viability, ATP luminescence, 18 h. Potency, µM (highest dose often 46.1 µM), for the others: top-dose activity change, negative = cytotoxicity, actives largely listed as cytotoxic. actives 0.76% (n = 410,000). AID 588856
#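 CellTiter-Glo luminescence gave cytotoxicity after 18 hours at 37 degrees C. The cells were HepG2 CAGA-GFP in 1% FBS DMEM, stimulated with 500 pg/mL TGF-beta after compound addition. %Activity was normalised to no-cell wells (complete cell-killing) and DMSO (no toxicity), and curves were fitted and classified.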
# Gal4-VP16 FLuc – Gal4-VP16 reporter inhibition counter-screen. Drosophila S2 Gal4-VP16 UAS-luciferase, luminescence, 20 h. Potency, µM (highest dose often 53.6 µM), inactives show at the top dose activity, negative = inhibition, actives largely listed as inhibitors. actives 3.5% (n = 310,000);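 further: Gal4-VP16 expression switched on by copper sulfate through the metallothionein promoter; on the % scale 0 is the no-effect control and ±100 the full control effect; nearly all actives have a fitted effect of over 50% in size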
# S2 tox – viability counter-screen for ATXN expression inhibitors. S2 cells (HEK-293 line with an ATXN2-luciferase reporter) viability, CellTiter-Fluor protease fluorescence, 24 h. Potency, µM (top dose mostly 56.7 µM), most hits filed as cytotoxic. actives 0.49% (n = 400,000); further: nearly all actives have a fitted effect of over 40% in size
# Numbers without * were called inactive; i = inactive; ? = inconclusive; . = not tested or not shown. The call rests on the fitted dose curve; in most records, active means well fitted curve in the direction sought with a large enough effect; inconclusive means small, poorly fitted or top-dose-only effect, or another doubt; inactive means no such curve, though single readings can be large; an effect the other way counts as inactive or inconclusive. Potency means the concentration at half of the fitted maximal effect.
SMILES,RORg inh,ATXN2 expr inh,TGFb SMAD3 inh,HepG2 viability,Gal4-VP16 FLuc,S2 tox
CNC(=S)N1CCc2cc(OC)c(OC)cc2C1COc1ccc(OC)cc1 (centres undefined),?,58%,-1%,2%,10%,i
O=C(CSc1nnc2c(Cl)cc(C(F)(F)F)cn12)NCc1ccc(F)cc1,?,1%,3%,0%,?,i
Cc1cccnc1CCNCc1c(C(=O)N2C[C@@H](C)O[C@@H](C)C2)nc2ccc(Cl)cn12,-19%,-10%,2%,-8%,6%,i
Cc1cccc(NS(=O)(=O)c2ccc3c(c2)CCN3C(=O)C2CC2)c1C,.,-25%,-28%,-5%,.,?
c1ccc2oc(-c3csc(NCC4CCCO4)n3)cc2c1 (centres undefined),7.9µM*,60%,-21%,1%,?,i
Cc1cc(C(=O)COC(=O)c2ccccc2O)c(C)n1CC1CCCO1 (centres undefined),.,0.35µM*,-7%,-3%,.,i
Cc1ccc(C(=O)Nc2ccon2)cc1S(=O)(=O)N1CCOCC1,11µM*,-8%,25%,-3%,?,i
Cc1ccc(NC(=S)Nc2ccc(C(C)C)cc2)cc1S(=O)(=O)N1CCCCCC1,3.2µM*,?,?,-51%,4.5µM*,?
CCOC(=O)c1ccc(NC(=O)CC2OCCN(CC)C2=O)cc1 (centres undefined),20µM*,27%,-4%,-5%,?,i
Cc1ccc2c(c1)CN(CCNC(=O)c1cc3ccccc3oc1=O)CC(C)O2 (centres undefined),.,.,.,.,.,i
COC(=O)c1cc2oc(C)cc2n1CC(=O)Nc1ccc(C(C)C)cc1,.,11%,113%,88%,.,i
COC(=O)c1ccc(NC(=O)c2cc(S(=O)(=O)N3CCc4ccccc43)cn2C)cc1,.,.,-27%,-21%,.,.
O=C(CNc1cccc2ccccc12)N/N=C/C=C/c1ccco1,13µM*,.,-27%,-3%,?,?
CCOC(=O)[C@]12Cc3c(cc(OC)c(OC)c3OC)[C@H]1N(C1CCCCC1)C(=O)c1cc(OC)ccc12,.,?,.,.,.,14µM*
COC(=O)C1CCCCN1Cc1ccc2c(c1)CN(C1CCSCC1)CCO2 (centres undefined),.,.,.,.,.,i
COc1cc2c(cc1OC)C(C)=NC1(CCCCC1)C2,1%,-12%,-3%,10%,-4%,i
CCOC(=O)Cc1csc(N/N=C\c2cccc(Br)c2)n1,10µM*,4%,5%,-5%,?,i
Cn1c(NCCc2ccncc2)nc2cc(-c3ccccc3)sc2c1=O,.,-14%,-6%,-8%,.,i
CCOC(=O)c1ccc(/C=C2/C=C(c3ccccc3)N(c3ccc(Cl)c(C(=O)O)c3)C2=O)cc1,?,11µM*,-29%,-35%,-26%,?
S=C1NC[C@H](CC2CCCCC2)N1CCCCC1CCCCC1,1.1µM*,-23%,-13%,-19%,3.2µM*,i
COc1cc(OC)cc(C2=Cc3ccc(OC)cc3C(CC(C)=O)N2c2ccc(C#CC3(O)CCCCC3)cc2)c1 (centres undefined),.,-27%,.,.,.,?
O=C(NN=C(Cc1ccccc1)Cc1ccccc1)c1ccc(F)cc1,?,.,-7%,-14%,?,i
O=C(CCCN1C(=O)/C(=C/c2ccco2)SC1=S)Nc1ccccc1C(=O)O,5%,15%,-3%,-2%,1%,i
C/C(=N\NC(=S)NC(C)C)c1ccccc1OC(F)F,1.8µM*,-19%,-9%,12%,5.6µM*,i
Cc1ccc(C)c(NC(=O)CSc2nnc(-c3cc(C)[nH]n3)n2N)c1,2%,2%,5%,-6%,-14%,i

# Screening results (PubChem)
